This passage reports MAPPIT interaction score results from the supplement of paper PMC10105736.

Common to all, as to test: MAPPIT interaction score (arbitrary units); higher = stronger binary interaction signal, active = hit call of the paper
For one assay, the target named is orb. To be noted: MAPPIT configuration: N-N; pair source set: DPIM.
Another assay concerns the target nos. To be noted: MAPPIT configuration: N-N; pair source set: Curagen_high_conf.
For a further assay, the target named is nSyb. To be noted: MAPPIT configuration: N-N; pair source set: DPIM.
Another assay deals with ox. To be noted: MAPPIT configuration: N-N; pair source set: Curagen_low_conf.
In another assay the target is poly. To be noted: MAPPIT configuration: N-C; pair source set: screen_3.
The next assay has as its target mwh. To be noted: MAPPIT configuration: N-N; pair source set: Curagen_high_conf.
The target of another assay is opa. To be noted: MAPPIT configuration: N-N; pair source set: Finley_Y2H.
The next assay deals with prd. To be noted: MAPPIT configuration: N-N; pair source set: Finley_Y2H.
The next assay deals with otp. To be noted: MAPPIT configuration: N-N; pair source set: screen_2.
The target of a further assay is pip. To be noted: MAPPIT configuration: N-N; pair source set: Lit-BS-16.
Another assay addresses nw. To be noted: MAPPIT configuration: N-N; pair source set: RRS.
Another assay deals with ninaD. To be noted: MAPPIT configuration: N-C; pair source set: screen_4.
In a further assay the target is ord. To be noted: MAPPIT configuration: N-N; pair source set: Lit-BM-16.

Unmarked numbers belong to inactive results.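 Rule for the calls: active = MAPPIT score above the 99th percentile of random reference set scores in the same batch; inactive = at or below it.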
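Note: HEK293T cells with Epo stimulation, STAT-responsive firefly luciferase reporter, fold induction versus unstimulated cells divided by the larger fold induction of two negative controls lacking either bait or prey.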

B1: ND-ACP (protein)
chain: MSFTQIARSCSRLAATLAPRRVASGILIQSQASRMMHRIAVPSMTSQLSQECRGRWQTQLVRKYSAKPPLSLKLINERVLLVLKLYDKIDPSKLNVESHFINDLGLDSLDHVEVIMAMEDEFGFEIPDSDAEKLLKPADIIKYVADKEDVYE
Take B1: the MAPPIT interaction score with orb is 0.0809.

B2: 128up (protein)
chain: MSTILEKISAIESEMARTQKNKATSAHLGLLKAKLAKLRRELISPKGGGGGTGEAGFEVAKTGDARVGFVGFPSVGKSTLLSNLAGVYSEVAAYEFTTLTTVPGCIKYKGAKIQLLDLPGIIEGAKDGKGRGRQVIAVARTCNLIFMVLDCLKPLGHKKLLEHELEGFGIRLNKKPPNIYYKRKDKGGINLNSMVPQSELDTDLVKTILSEYKIHNADITLRYDATSDDLIDVIEGNRIYIPCIYLLNKIDQISIEELDVIYKIPHCVPISAHHHWNFDDLLELMWEYLRLQRIYTKPKGQLPDYNSPVVLHNERTSIEDFCNKLHRSIAKEFKYALVWGSSVKHQPQKVGIEHVLNDEDVVQIVKKV
On to B2, for which the MAPPIT interaction score in the assay with nos is 0.2.

B3: eIF3c (protein)
chain: MSRFFANGSESESESSEEEIQATNFNKASAFQFSDDEEEVKRVVRSTKEKRYENLTSIIKTIRNHKKIKDIPNTLSSFEDLTRAYQKALPVISKEENGITPRFYIRCLAELEDFINEVWEDREGRKNLSKNNSKSLGTLRQKVRKYIKDFEDDLSRFREAPDQESEAEDEVVALESDGGDAGDDSDAGVKPTEAVPKAVKSAPAKAAPADDDDSDDSIDWDSDSESETESSDDENQYQNMRERFLKRTTEKEEKDDDKRKDKRKEQKTKIRKRAEDDEDGEWETVVKGHVVEKPKMFEKDAEIDVPLVLAKLLEIMSARGKKRTDRRLQIDLLFELRDISDQHNLGTAVSVKIHFNIISAIYDYNQKISEPMKLEHWALLLEVMQSMMKLLLANADIIMSESVAEEHEEYATSPFYVRGCPLAAVERLDDEFVKLLKECDPHSNDYVSRLKDEVNVVKTIELVLQYFERSGTNNERCRIYLRKIEHLYYKFDPEVLKKKRGELPATTSTSVDVMDKLCKFIYAKDDTDRIRTRAILAHIYHHAMHDNWFQARDLVLMSHLQDNIDAADPATRILYNRMMANLGLCAFRQGNVKDAHHCLVDLMVTGKPKELLAQGLLPQRQHERSAEQEKIEKQRQMPFHMHINLELLECVYLVSAMLLEIPYIAAHEFDARRRMISKTFYQQLRSSERQSLVGPPESMREHVVAAAKAMRCGNWQACANFIVNKKMNTKVWDLFYESDRVREMLTKFIKEESLRTYLFTYSNVYTSISIPSLAQMYELPVPKVHSIISKMIINEELMASLDDPSETVGMHRSEPSRLQALAMQFVDKVTNLVDVNEKVFDMKQGNFFQRGNMGNRGDRGYNRNQNNQGGNWLGQRRDRNNRNRNQRGHHKNNQDRQQQQQQQVQTIDEE
B3: in the assay with nSyb, the MAPPIT interaction score is 0.214.

B4: eEF1beta (protein)
chain: MAFGDVTTPQGLKELNAFLADNSYISGYTPSKADLSVFDALGKAPSADNVNVARWYRHIASFEAAERAAWSGTPLPQLAGGKPTVAAAAKPAADDDDDVDLFGSDDEEDEEAERIKQERVAAYAAKKSKKPALIAKSSVLLDVKPWDDETDMKEMENNVRTIEMDGLLWGASKLVPVGYGINKLQIMCVIEDDKVSIDLLQEKIEEFEDFVQSVDIAAFNKI
As for B4, in the assay with ox, the MAPPIT interaction score was 0.286.

B5: GstE14 (protein)
chain: MSQPKPILYYDERSPPVRSCLMLIKLLDIDVELRFVNLFKGEQFQKDFLALNPQHSVPTLVHGDLVLTDSHAILIHLAEKFDEGGSLWPQEHAERMKVLNLLLFECSFLFRRDSDFMSATVRQGFANVDVAHHERKLTEAYIIMERYLENSDFMAGPQLTLADLSIVTTLSTVNLMFPLSQFPRLRRWFTAMQQLDAYEANCSGLEKLRQTMESVGSFQFPSSSAVVTEKVE
For B5, the MAPPIT interaction score with poly was -0.119.

B6: mRpL13 (protein)
chain: MSIAKRVQQWATFARTWHIYDCTWQNPFESAKLVKTHLLGLQKPIYHPMNDCGDHVVLINTREIALPGDEWVKRVYFHHTGYPGGASWTLAWQLHEKDPTMVMKKAVYNSMRGNLQRRHTMQRLHLFADDQVPEEILQNVTNQIRTPRSIPQRLDHIDKETLENFPNIMDYPKDYILR
Consider B6, for which the MAPPIT interaction score in the assay with nSyb was -0.207.

B7: vilya (protein)
chain: MAKSQAGQTVEPEASKLWIHCNSCCALFCDKKHTFFLLACHHVFCERCVKVSAGRTPSDAPIFECSTCRRSVRGRQLTNSMPNHFKQLFHPEPFTIGNDFVETFQRGNHRHFDKYKERKELEMDKLFKDIEVAKSVCQKRFLEAQMLRVERKKLMQRSRYIKAEVANRKAEMHRMAQAYRSRSLTSQSSSSAQRSARGRPRGRGTATQSSSRRRSTESAKRQQITSFIHPPNNSFDL
Turning to B7, in the assay with mwh, the MAPPIT interaction score is 0.602.

B8: croc (protein)
chain: MHTLFSDQNSFTRHYAQTAAGYGSASAVAAASSASAAAAAHYAYDQYSRYPYSASAYGLGAPHQNKEIVKPPYSYIALIAMAIQNAADKKVTLNGIYQYIMERFPYYRDNKQGWQNSIRHNLSLNECFVKVARDDKKPGKGSYWTLDPDSYNMFDNGSFLRRRRRFKKKDVMREKEEAIKRQAMMNEKLAEMKPLKLMTNGILEAKHMAAHAAHFKKEPLMDLGCLSGKEVSHAAMLNSCHDSLAQMNHLAGGGVEHPGFTVDSLMNVYNPRIHHSAYPYHLNEDNLATVASSQMHHVHHAAAAHHAQQLQRHVAHVAHPLTPGGQGAGGQSSGHSPTTISTPHGPAHGGWYTPETPPSEPVPHNGQQGTPTHPGHNNNNSSSVLNHNGVGNGGGGGGGGGGGSSSVLTSSPTSALGFRDMIFEQNQSCQLDTGSPTGSLQSASPPASASVAAASAAAAAAVISSHHHHHHHHAALSGNLGQLGQLSNLSHYRPHVGHYQEYGIKYGV
As to B8, the MAPPIT interaction score is -0.778 with opa and -0.752 with prd.

B9: H15 (protein)
chain: MLLSNQPANTKPQQTPSPSQTQNFKSKLQQQIVSAAAAAAANIANGSSHHHHHQNHHHHHPLNNHHNHNHNQHNISFATDFSIAAIMARGGNAPSSREPSERSLSPASVERYSGQDADDDVDVDVVDCSDSEMPSATAAAAAAATTAAAAAAALQAQQQARQALRVAQQQQQQQQQQRQQTHHHATTGKQQRQHHNHHSSNTNNSSNSGNSNTNSKSSSQRGRSAAAVGAAATPSPPPPPPSQSPEELERLSPEESPAQQPTPKIVGSCNCDDLTPVQCHLETKELWDKFHELGTEMIITKSGRRMFPTVRVSFSGPLRQIQPADRYAVLLDVVPLDSRRYRYAYHRSSWLVAGKADPPPPSRIYAHPDCPLSPEALRKQVVSFEKVKLTNNEMDKSGQVVLNSMHRYQPRIHLVRLSHGQSIPGSPKELQDMDHKTFVFPETVFTAVTAYQNQLITKLKIDSNPFAKGFRDSSRLSDFDRDPMDAFFFDQHMRTAPLRFFPDPLMSQLTPQEADAASMALLEKARQHLQMFGRSPYTEMLLPHLYQRSAAPPPPPPAPHLSAFQLGMWQQQWPQLTAGFLASANQQAALALAAAGANRTPPPSMAVAPPAPATPTSSCGSASPDLRARPQLNHYPQRFSPYQVPQHQASPPASNRAESP
On to B9, for which the MAPPIT interaction score with otp was 0.104.

B10: Snp (protein)
chain: MALIKLARQLGLIDTIYVDGARPDPNNDPEESFNEDEVTEANSVPAKSKKSRKSKRLAMQPYSYVIAVDFEATCWEKQAPPEWREAEIIEFPAVLVNLKTGKIEAEFHQYILPFESPRLSAYCTELTGIQQKTVDSGMPLRTAIVMFNEWLRNEMRARNLTLPKMNKSNILGNCAFVTWTDWDFGICLAKECSRKGIRKPAYFNQWIDVRAIYRSWYKYRPCNFTDALSHVGLAFEGKAHSGIDDAKNLGALMCKMVRDGALFSITKDLTPYQQLNPRFVL
With B10, the MAPPIT interaction score in the assay with pip was -0.236.

B11: Snap25 (protein)
chain: MPADPSEEVAPQVPKTELEELQINAQGVADESLESTRRMLALCEESKEAGIRTLVALDDQGEQLDRIEEGMDQINADMREAEKNLSGMEKCCGICVLPCNKSQSFKEDDGTWKGNDDGKVVNNQPQRVMDDRNGMMAQAGYIGRITNDAREDEMEENMGQVNTMIGNLRNMALDMGSELENQNRQIDRINRKGESNEARIAVANQRAHQLLK
For B11, the MAPPIT interaction score with nSyb is 0.399.

B12: CG1161 (protein)
chain: MAHKRLFVYAVLLVICYLVGVTWAETAAQTFPAIGTNSNNNSNAQPAPVPAPAAPAAAAPLAKQVSAPTAAPPAKVIGQPVLAAPGKNSSNSSSTTECVCAGALLPRLDANGKELPICAECKCSHVARNTTLIKVVVIIVIWIISILVIYMLFLMCLDPLLNKRVKANYQEHTNEDDEPTPPLPAVNNQELSARANVLNRVGHQQDKWKRQVREQRRHIYDRHTMLN
Regarding B12, the MAPPIT interaction score in the assay with nw was 0.0762.

B13: CG5382 (protein)
chain: MGLCKCPKRLVTNQFCFEHRVNVCEHCMVQSHPKCIVQSYLQWLRDSDYISNCTLCGTTLEQGDCVRLVCYHVFHWDCLNARQAALPANTAPRGHQCPACSVEIFPNANLVSPVADALKSFLSQVNWGRNGLGLALLSEEQSSSLKAIKPKVASQAAVSNMTKVHHIHSGGERERTKPNGHDAVSPHSVLLMDAFNPPSAGDYASSRRPLLPRQSPIGGTDRDDNKYQRRTPAELFSRWTRRFYAPSSRPPWRRTWFLVTAGILAFVLFVYLMAWLGRGGSDAVDEGWNNPNPQPNHYE
Regarding B13, the MAPPIT interaction score with ninaD is 0.641.

B14: Sce (protein)
chain: MTSLDPAPNKTWELSLYELQRKPQEVITDSTEIAVSPRSLHSELMCPICLDMLKKTMTTKECLHRFCSDCIVTALRSGNKECPTCRKKLVSKRSLRADPNFDLLISKIYPSREEYEAIQEKVMAKFNQTQSQQALVNSINEGIKLQSQNRPQRFRTKGGGGGGGGGGNGNGAANVAAPPAPGAPTAVGRNASNQMHVHDTASNDSNSNTNSIDRENRDPGHSGTSAASAITSASNAAPSSSANSGASTSATRMQVDDASNPPSVRSTPSPVPSNSSSSKPKRAMSVLTSERSEESESDSQMDCRTEGDSNIDTEGEGNGELGINDEIELVFKPHPTEMSADNQLIRALKENCVRYIKTTANATVDHLSKYLAMRLTLDLGADLPEACRVLNFCIYVAPQPQQLVILNGNQTLHQVNDKFWKVNKPMEMYYSWKKT
B14: in the assay with ord, the MAPPIT interaction score was 1.68.
